Compound activity (PubChem)
BJeLR viability: MLPCN primary cell-based screen for lethality selective to Ras in HRASV12 cells; BJeLR (HRASV12) viability, CellTiter-Glo ATP luminescence, 48 h; inhibition, % (no concentration beside the values); 300,000 tested, 0.17% active; AID 1554, 2009; in the data active = inhibition above about 50%; inconclusive = no clear call, values can overlap the other calls
BoNT-A LC inh2: BoNT/A light chain protease inhibitors, primary screen, biochemical, flow cytometry, MLPCN library; AID 588499, 2011; inhibition, % at 10 µM; 360,000 tested, 0.17% active; multiplex microsphere protease substrate cleavage; also: plate controls were buffer without enzyme for full effect and enzyme alone for no effect
Autofluor counter: counter-screen for toxin protease inhibitors: compound fluorescence | AID 624483 | fluorescence intensity (no concentration beside the values) | compound autofluorescence counterscreen, microsphere flow cytometry; stronger effect = higher value | 360,000 tested, 3.1% active; in the data active = fluorescence intensity above about 16000; inconclusive = no clear call, values can overlap the other calls
Anthrax LF inh2: Bacillus anthracis LF protease inhibitors, primary screen, biochemical, multiplex microsphere, MLPCN library; Lethal factor (Bacillus anthracis), P15917; inhibition, % at 10 µM; AID 588501, 2011; multiplex microsphere protease cleavage assay; 360,000 tested, 0.12% active; also: plate controls were buffer without enzyme for full effect and enzyme alone for no effect
Target sequence (P15917 whole entry, looked up): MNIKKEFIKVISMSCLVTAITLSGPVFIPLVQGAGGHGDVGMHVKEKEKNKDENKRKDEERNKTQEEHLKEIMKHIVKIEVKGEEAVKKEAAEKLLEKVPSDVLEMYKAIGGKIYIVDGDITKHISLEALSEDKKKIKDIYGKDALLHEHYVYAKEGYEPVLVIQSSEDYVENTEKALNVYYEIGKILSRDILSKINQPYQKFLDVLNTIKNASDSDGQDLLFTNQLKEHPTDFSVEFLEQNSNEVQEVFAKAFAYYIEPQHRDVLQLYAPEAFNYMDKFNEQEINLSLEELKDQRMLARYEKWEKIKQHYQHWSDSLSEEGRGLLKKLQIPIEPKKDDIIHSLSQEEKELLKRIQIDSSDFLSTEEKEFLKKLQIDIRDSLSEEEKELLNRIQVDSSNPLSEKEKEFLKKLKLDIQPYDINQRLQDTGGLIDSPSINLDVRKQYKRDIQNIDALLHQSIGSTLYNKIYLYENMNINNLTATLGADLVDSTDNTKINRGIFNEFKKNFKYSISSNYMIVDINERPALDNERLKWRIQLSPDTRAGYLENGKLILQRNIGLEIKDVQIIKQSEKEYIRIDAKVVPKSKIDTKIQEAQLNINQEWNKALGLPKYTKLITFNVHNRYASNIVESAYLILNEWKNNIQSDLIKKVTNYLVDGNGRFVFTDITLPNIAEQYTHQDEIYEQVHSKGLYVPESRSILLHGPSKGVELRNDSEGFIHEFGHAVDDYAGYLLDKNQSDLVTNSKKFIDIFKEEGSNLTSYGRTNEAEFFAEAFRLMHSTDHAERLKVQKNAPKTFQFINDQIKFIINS
Vc quorum ag: inducers of Vibrio cholerae quorum light production without autoinducers, primary screen, BH1578 luxS cqsA deficient, single point; V. cholerae BH1578 lux reporter, luminescence, 6 h; activation, % at 18.7 µM; 350,000 tested, 0.16% active; AID 588436, 2011; in the data active = activation mostly above about 9.7%, no sharp cut-off; inconclusive = no clear call, values can overlap the other calls; inactive = mostly below about 3.7%
BoNT-F LC inh: BoNT/F light chain protease inhibitors, primary screen, biochemical, flow cytometry, MLPCN library. Botulinum neurotoxin type F light chain protease (Clostridium botulinum). AID 588497, 2011. Multiplex microsphere protease cleavage assay. 360,000 tested, 0.22% active. inhibition, % at 10 µM; in the data active = inhibition above about 35%, passing the limit was not always enough; inconclusive = no clear call, values can overlap the other calls; also: plate controls were buffer without enzyme for full effect and enzyme alone for no effect
Numbers without * were called inactive; ! = not active in a repeat. A selection: hits, their analogues and other compounds. The true share with any hit is near 3.7%. Rule as the data show it, unless noted: active = inhibition above about 30%; inconclusive = no clear call, values can overlap the other calls; inactive = below that.

`CCN(CCCNC(=O)C1CCC(=O)N1Cc1ccccc1Cl)c1cccc(C)c1` (stereo not given) gave BJeLR viability -5, BoNT-A LC inh2 -17, Autofluor counter 30276*, Anthrax LF inh2 -4, Vc quorum ag inactive and BoNT-F LC inh -25.
c1coc(Cn2c(SCc3nc4ccccc4[nH]3)nnc2-c2cccs2)c1 was read as BJeLR viability 10, BoNT-A LC inh2 2, Autofluor counter 18667*, Anthrax LF inh2 1, Vc quorum ag 2 and BoNT-F LC inh 3.
For CCOC(=O)/C(C#N)=C/C=C1/C=CC=CN1C the results were BJeLR viability 2, BoNT-A LC inh2 2, Autofluor counter 3559, Anthrax LF inh2 inconclusive, Vc quorum ag 0 and BoNT-F LC inh 38*.
For CC(=O)c1ccc(-c2cnc3c(NC=O)cc(-c4cnn(C)c4)cn23)cc1 the results were BoNT-A LC inh2 0, Autofluor counter 3025, Anthrax LF inh2 2, Vc quorum ag inactive and BoNT-F LC inh -10.
`COc1cccc(CC(C(=O)Nc2cc(C)ccc2C)c2nn[nH]n2)c1OC` (stereo not given) gave BJeLR viability 2, BoNT-A LC inh2 1, Autofluor counter 22565*, Anthrax LF inh2 1, Vc quorum ag inactive and BoNT-F LC inh 0.
For CCOC(=O)C1=C(C)N(C)C(=S)NC1c1ccc(Cl)cc1Cl (stereo not given) the results were BJeLR viability -4, BoNT-A LC inh2 0, Autofluor counter 2308, Anthrax LF inh2 -2, Vc quorum ag 0 and BoNT-F LC inh -7.
Cc1ccccc1C(=O)NC1CCN(CC(=O)Nc2nccs2)CC1 was read as BJeLR viability -7, BoNT-A LC inh2 inconclusive, Autofluor counter 20345*, Anthrax LF inh2 -1, Vc quorum ag inactive and BoNT-F LC inh 0.
`COc1ccc(N=CC2CCCCC2=O)c([N+](=O)[O-])c1` (stereo not given) gave BoNT-A LC inh2 0, Autofluor counter 3464, Anthrax LF inh2 -13, Vc quorum ag -3 and BoNT-F LC inh -4.
For O=C(NCC(F)(F)F)c1[nH]c(C(F)(F)F)nc1-c1ccccc1 the results were BoNT-A LC inh2 0, Autofluor counter 5749, Anthrax LF inh2 -6 and BoNT-F LC inh 0.
Screening COc1ccc(OC(=O)c2cccc(S(=O)(=O)N3CCCC3)c2)cc1 returned BJeLR viability 2, BoNT-A LC inh2 -5, Autofluor counter 24453*, Anthrax LF inh2 -3, Vc quorum ag -1 and BoNT-F LC inh -5.
Cc1ccc(N(CC(=O)N2CCOCC2)S(C)(=O)=O)cc1C was read as BJeLR viability 6, BoNT-A LC inh2 inconclusive, Autofluor counter 20113*, Anthrax LF inh2 1, Vc quorum ag inactive and BoNT-F LC inh 1.
OC(c1cccc(CN2CCCCC2)c1)c1ncc(-c2cccc3ccccc23)[nH]1 (stereo not given) was read as BoNT-A LC inh2 0, Autofluor counter 4071, Anthrax LF inh2 5, Vc quorum ag -1 and BoNT-F LC inh -3.
O=C1CCc2cccc(O)c2N1 was read as BoNT-A LC inh2 0, Autofluor counter 3917, Anthrax LF inh2 -5, Vc quorum ag -2 and BoNT-F LC inh -1.
`C=CCN1CC(c2nc3ccccc3n2CCOc2ccccc2)CC1=O` (stereo not given) gave BJeLR viability 1, BoNT-A LC inh2 -2, Autofluor counter 22558*, Anthrax LF inh2 0, Vc quorum ag 0 and BoNT-F LC inh -4.
`CS(=O)(=O)N(CC(=O)Nc1ccccc1Sc1ccccc1)C1CCCCC1` gave BJeLR viability -9, BoNT-A LC inh2 inconclusive, Autofluor counter 22169*, Anthrax LF inh2 -3, Vc quorum ag 4 and BoNT-F LC inh -2.
For CC1(C)CC(=O)C2=C(C1)OC(N)=C(C#N)[C@@]21C(=O)N(CC(N)=O)c2ccccc21 the results were BJeLR viability 6, BoNT-A LC inh2 0, Autofluor counter 3515, Anthrax LF inh2 4, Vc quorum ag -7 and BoNT-F LC inh -6.
COc1ccc(-c2noc(CSc3nnc(Cc4ccccc4)n3-c3ccc(Cl)cc3)n2)cc1 was read as BJeLR viability -5, BoNT-A LC inh2 -3, Autofluor counter 24663*, Anthrax LF inh2 -3, Vc quorum ag inactive and BoNT-F LC inh -7.
`Cc1ccc(-n2nnnc2CNC(=O)C(=O)c2c[nH]c3ccccc23)cc1C` gave BoNT-A LC inh2 0, Autofluor counter 4107, Anthrax LF inh2 -5, Vc quorum ag 1 and BoNT-F LC inh 2.
`CC1=C(C(=O)Nc2ccccc2)C(c2ccc(O)cc2)N2C(=O)CSC2=N1` (stereo not given) gave BJeLR viability -4, BoNT-A LC inh2 1, Autofluor counter 3213, Anthrax LF inh2 1, Vc quorum ag 23* and BoNT-F LC inh 21.
Screening CC(=O)OCC(C)n1[nH]c2ccccc2c1=O (stereo not given) returned BoNT-A LC inh2 0, Autofluor counter 4454, Anthrax LF inh2 -4 and BoNT-F LC inh -3.
`COCCCNC(=O)C1C2C=CC3(CN(Cc4ccc(C)cc4)C(=O)C13)O2` (stereo not given) gave BJeLR viability -4, BoNT-A LC inh2 -1, Autofluor counter 23422*, Anthrax LF inh2 -2, Vc quorum ag 0 and BoNT-F LC inh -1.
For C[C@H]1CN([C@@H](C)CO)C(=O)c2cc(Br)cnc2O[C@H]1CN(C)C(=O)Cc1ccccn1 the results were BoNT-A LC inh2 0, Autofluor counter 2808, Anthrax LF inh2 -2, Vc quorum ag -1 and BoNT-F LC inh -6.
`O=C(Nc1ccc(N2CCN(C(=O)c3cccs3)CC2)c(Cl)c1)c1ccco1` gave BJeLR viability 6, BoNT-A LC inh2 -3, Autofluor counter 16928*, Anthrax LF inh2 -3, Vc quorum ag inactive and BoNT-F LC inh -7.
`Cn1c2ccc(F)cc2c2ncn(CCCN(CCO)CCO)c(=O)c21` gave BJeLR viability -13, BoNT-A LC inh2 -2, Autofluor counter 21356*, Anthrax LF inh2 -4, Vc quorum ag 0 and BoNT-F LC inh -1.
Cc1ccc(N2CC(C(=O)OCC(=O)C(C)(C)C)CC2=O)cc1 (stereo not given) was read as BJeLR viability 2, BoNT-A LC inh2 0, Autofluor counter 23049*, Anthrax LF inh2 -4, Vc quorum ag inactive and BoNT-F LC inh -2.
`N#Cc1cc2c(nc1SCC(=O)Nc1ccc(Cl)cc1)C1CCN2CC1` gave BJeLR viability -3, BoNT-A LC inh2 0, Autofluor counter 10124, Anthrax LF inh2 -5, Vc quorum ag inactive and BoNT-F LC inh 2.
